Reference: PubChem BioAssay (Tox21)
Where “and” joins values, the source holds several entries; their conditions need not be identical. Equal values may be shown once. Results filed as inconclusive are left out. A call without a number means that no potency is given here. More than one record can exist for a structure, and the calls need not agree. Calls of active or inactive are those of the source. Unless noted, the call rests on the fitted dose curve; in most records, active means well fitted curve in the direction sought with a large enough effect in the repeat runs; inconclusive means weak or mixed curves; inactive means no such curve, though single readings can be large; an effect the other way counts as inactive or inconclusive.

Legend:
[1] = qHTS assay to identify small molecule agonists of the hypoxia (HIF-1) signaling pathway - cell viability counter screen (AID 1224844; calls by dose curve; further: nearly all actives have a fitted effect of over 50% in size; further: potency means the concentration at half of the fitted maximal effect)
In short: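 Multiplexed with the HRE beta-lactamase assay, this viability read used CellTiter-Glo luminescence (30 min, RT) on HRE-bla ME-180 cells treated 17 hrs with compounds in 0.5% dialyzed FBS medium.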

[2] = qHTS assay to identify small molecule agonists of the hypoxia (HIF-1) signaling pathway (AID 1224846; active means well fitted activation curve with a large enough effect in the signal ratio in the repeat runs, not every such curve was filed as active; the % refers to the signal ratio)
In short: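 Hypoxia-pathway activation was scored as increased beta-lactamase from an HRE-controlled reporter in ME-180 cells; plated at 2,000 cells per well with 0.5% dialyzed FBS, they were exposed 17 hrs to compounds and then given CCF4-AM.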

[3] = qHTS assay to identify small molecule antagonists of the estrogen related receptor (ERR) signaling pathway from Tox21 library (AID 1224848); further: nearly all actives have a fitted effect of over 50% in size; further: potency means the concentration at half of the fitted maximal effect
In short: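 Luminescent reporter read-out (ONE-Glo) from NTP's ERR cell line after 18 h treatment at 37 C with DMSO-dissolved Tox21 compounds; cells pre-plated 6 h beforehand at 2,000 per well.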

[4] = qHTS assay to identify small molecule agonists of the estrogen related receptor (ERR) signaling pathway from Tox21 library (AID 1224849; calls by dose curve; further: nearly all actives have a fitted effect of over 15% in size); conditions: ERR reporter cell line, ONE-Glo luciferase, 18 h
In short: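 Six hours post-seeding at 37 C/5% CO2, ERR cells receive DMSO-solubilised compounds; after 18 h at 37 C, ONE-Glo reagent is applied and luminescence recorded.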

[5] = qHTS RealTime-Glo MT Cell Viability Assay in HepG2 cells - 24 hour (AID 1224867); further: nearly all actives have a fitted effect of over 50% in size; further: potency means the concentration at half of the fitted maximal effect
In short: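 Luminescence read-out: viable HepG2 cells reduce a prosubstrate to a NanoLuc substrate, giving a signal proportional to live cell number. Reads taken at 0, 8, 16, 24, 32 and 40 h of compound exposure at 37 C.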

[6] = qHTS RealTime-Glo MT Cell Viability Assay in HEK293 cells - 32 hour (AID 1224868); further: nearly all actives have a fitted effect of over 50% in size; further: potency means the concentration at half of the fitted maximal effect
In short: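 Nonlytic real-time viability readout: viable cells convert prosubstrate to NanoLuc substrate, giving luminescence proportional to live cell number. HEK293, 600 cells/well, compound added after 5 h, continuous culture at 37 C.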

[7] = A CellTox Green Cytotoxicity Assay to monitor cytotoxicity in HEK293 cells - 0 hour (AID 1224869); further: nearly all actives have a fitted effect of over 50% in size; further: potency means the concentration at half of the fitted maximal effect
In short: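 Seeding of HEK293 cells together with cytotoxicity dye preceded a 5 h incubation at 37 C/5% CO2. Test compounds in DMSO were then added and fluorescence monitored across 40 h.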

[8] = qHTS RealTime-Glo MT Cell Viability Assay in HepG2 cells - 40 hour (AID 1224870); further: nearly all actives have a fitted effect of over 50% in size; further: potency means the concentration at half of the fitted maximal effect
In short: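 HepG2 cells (600/well) mixed with RealTime-Glo MT reagent, settled 5 h at 37 C/5% CO2 before compound addition. Nonlytic NanoLuc luminescence from viable-cell prosubstrate reduction read repeatedly during 40 h treatment at 37 C.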

[9] = qHTS assay to identify small molecule agonists of H2AX - cell viability counter screen (AID 1224847; calls by dose curve; further: nearly all actives have a fitted effect of over 30% in size; further: potency means the concentration at half of the fitted maximal effect)
In short: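 We seed wild-type CHO-K1 cells overnight, treat them for 3 hr at 37C with compounds in 15-concentration series, and quantify remaining viability by CellTiter-Glo luminescence.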

Compound | Potency [1] | Potency [2] | Potency [3] | activity change, positive = activation ([4]; at 42.5 µM (top of the series)) | Potency [5] | Potency [6] | Potency [7] | Potency [8] | Potency [9] | activity change, positive = activation ([4]; at 92.4 µM (top of the series)) | activity change, positive = activation ([4]; at 8.39 µM (top of the series))
C#C[C@]1(OC(C)=O)CC[C@H]2[C@@H]3CCC4=C[C@@H](OC(C)=O)CC[C@@H]4[C@H]3CC[C@@]21C | inactive | inactive | 23.7 µM (active) | -53.5% (inactive) | inactive | 21.3 µM (active) | inactive | inactive |  |  | 
O=S(=O)(O)c1ccc(N=Nc2c(O)ccc3ccccc23)cc1 | 12.3 µM (active) | inactive |  |  |  |  | inactive |  |  |  | 
CC(C)=CCNc1ncnc2c1ncn2[C@@H]1O[C@H](CO)[C@@H](O)[C@H]1O | 8.49 µM (active) |  | 10.6 µM (active) | -51% (inactive) | inactive |  | inactive |  | 1.96 µM (active) |  | 
CC1(C)CCC[C@]2(C)[C@H]3CC(=O)O[C@]3(C)CC[C@@H]12 | inactive | inactive |  |  | inactive | inactive |  | inactive |  |  | 
O=C1OC2(c3ccc(O)cc3Oc3cc(O)ccc32)c2ccc(N=C=S)cc21 | inactive |  | inactive |  |  |  | 22.3 µM (active) | inactive | inactive | 3.25% (inactive) | 
CC(C)NC[C@@H](O)COc1ccc(CC(N)=O)cc1 | inactive |  |  |  | inactive | inactive | inactive | inactive | inactive |  | 
Nc1ccc(C(=O)O)c(O)c1 | inactive |  |  | -27.4% (inactive) | inactive | inactive | inactive |  | inactive |  | 
CN(C)Cc1ccccc1O | inactive | inactive | inactive |  | inactive | inactive |  | inactive |  | 0.52% (inactive) | 
C=CC(=O)Nc1cc2c(Nc3ccc(F)c(Cl)c3)ncnc2cc1OCCCN1CCOCC1 | 23.9 µM (active) |  | 16.8 µM (active) | -63.1% (inactive) | 8.49 µM (active) | 9.52 µM (active) | inactive |  |  |  | 
Cc1ccc(N/N=c2\c(=O)cc/c(=N\Nc3ccc(S(=O)(=O)O)cc3)c2=O)c(C)c1 | inactive | inactive | inactive |  | inactive | inactive | inactive | inactive |  | -2.81% (inactive) | 
CCCCCCCCCCCCCCCC[N+](C)(C)CC | inactive |  | 17.3 µM (active) and 10.6 µM (active) | -55.4% (inactive) | 24.6 µM (active) and 23.9 µM (active) | 4.91 µM (active) and 4.77 µM (active) | inactive | 19.6 µM (active) and 19 µM (active) | 101 µM (active) and 49.2 µM (active) | -72.7% (inactive) | 
O=C(c1ccc(O)c(O)c1)c1ccc(O)cc1O | inactive |  | 54.4 µM (active) |  | inactive | 27.5 µM (active) |  | inactive | inactive | -38% (inactive) | 
CCOC(=O)Cn1cccc1-c1nc(-c2ccc(OC)cc2)c(-c2ccc(OC)cc2)s1 | inactive |  |  |  |  | inactive | inactive |  | inactive |  | 
CNC(=O)c1ccccc1Sc1ccc2c(/C=C/c3ccccn3)n[nH]c2c1 | inactive | inactive |  |  |  | 9.52 µM (active) |  |  |  |  | 
O=c1oc2cc(O)ccc2c2oc3cc(O)ccc3c12 | inactive |  | inactive |  | inactive |  |  | inactive | inactive |  | 
COc1ccc2cc1Oc1ccc(cc1)C[C@H]1c3c(cc4c(c3Oc3cc5c(cc3OC)CCN(C)[C@@H]5C2)OCO4)CCN1C | inactive |  | 29.8 µM (active) | -56.4% (inactive) |  | 5.35 µM (active) | inactive | 23.9 µM (active) |  |  | 
CC(=O)[C@H]1CC[C@H]2[C@@H]3CCC4=CC(=O)CC[C@]4(C)[C@H]3CC[C@]12C | inactive |  | 13.6 µM (active) and 15.4 µM (active) |  |  | 13.7 µM (active) and 17.4 µM (active) | inactive |  | 100 µM (active) and 101 µM (active) | -73.5% (inactive) and -66.4% (inactive) | 
Nc1ccc(Oc2ccc(Cl)cc2)cc1 | inactive | inactive |  |  |  | 21.4 µM (active) | inactive | inactive |  | -19.3% (inactive) | 

Compound | Potency [1] | Potency [2] | Potency [3] | activity change, positive = activation ([4]; at 42.5 µM (top of the series)) | Potency [5] | Potency [6] | Potency [7] | Potency [8] | Potency [9] | activity change, positive = activation ([4]; at 92.4 µM (top of the series)) | activity change, positive = activation ([4]; at 8.39 µM (top of the series))
Cc1cc(C(C#N)c2ccc(Cl)cc2)c(Cl)cc1NC(=O)c1cc(I)cc(I)c1O (centres undefined) | inactive |  | 26.6 µM (active) | -52.3% (inactive) | inactive | inactive | inactive | inactive |  |  | 
C=CC(=O)OCCOC(=O)C=C | 24.5 µM (active) |  |  |  | inactive | 43.6 µM (active) | inactive |  | inactive |  | 
CCOC(=O)c1ccc(C2CCC(NC[C@H](O)COc3ccc(O)c(NS(C)(=O)=O)c3)CC2)cc1 (some centres undefined) | inactive | inactive | 56.4 µM (active) |  | 45.2 µM (active) | 20.2 µM (active) | inactive | 50.7 µM (active) |  | -46.8% (inactive) | 
Fc1ccc(C(c2ccc(F)cc2)N2CCNCC2)cc1 | inactive |  |  |  | inactive |  | inactive | inactive | inactive |  | 
C#C[C@]1(O)CC[C@H]2[C@@H]3[C@H](C)CC4=C(CCC(=O)C4)[C@H]3CC[C@@]21C | inactive | inactive | 23.7 µM (active) | -32.4% (inactive) | inactive | inactive | inactive | inactive |  |  | 
Cc1ccc(O)c(N)c1 | 39 µM (active) |  |  |  | inactive |  | inactive | inactive | inactive |  | 
CCCCN(CCCC)CC(O)c1cc(Cl)cc2c1-c1ccc(Cl)cc1/C2=C/c1ccc(Cl)cc1 (centres undefined) | inactive | inactive |  | -23.2% (inactive) |  | inactive | inactive |  |  |  | 
CC(C)=CCC1=C(O)c2ccccc2C(=O)C1=O | inactive | inactive | 1.92 µM (active) |  | inactive |  | inactive | inactive |  | -51.5% (inactive) | 
Oc1c(I)cc(Cl)c2cccnc12 | inactive |  | 19.3 µM (active) and 11.9 µM (active) | -30.5% (inactive) | inactive | 24.5 µM (active) | inactive | inactive | inactive | -54.8% (inactive) | 
CCCCCCCCCCC[C@@H](C[C@@H]1OC(=O)[C@H]1CCCCCC)OC(=O)[C@H](CC(C)C)NC=O | inactive | inactive |  |  | inactive | 9.52 µM (active) |  |  |  |  | 
O=C1c2ccccc2C(=O)N1SC1CCCCC1 | 54.9 µM (active) |  |  |  |  | 24.5 µM (active) and 38.9 µM (active) |  | inactive and 43.6 µM (active) | 89.7 µM (active) and 89.8 µM (active) |  | 
CN1CCC[C@@H]1CCO[C@](C)(c1ccccc1)c1ccc(Cl)cc1 | 21.3 µM (active) |  |  | -35.9% (inactive) | 23.9 µM (active) | 19 µM (active) | inactive | 23.9 µM (active) |  |  | 
O=C(Nc1ccc2c(O)c(N=Nc3ccc(N=Nc4ccc(S(=O)(=O)O)cc4)cc3)c(S(=O)(=O)O)cc2c1)c1ccccc1 | inactive |  |  |  |  | inactive | inactive |  | 50.5 µM (active) | -30% (inactive) | 
CCCCCCCCCCCCOC(=O)c1ccc(O)cc1 | inactive | inactive |  |  |  |  | inactive | inactive |  |  | 
O=C(O)c1cc(N=Nc2ccc([N+](=O)[O-])cc2)ccc1O | inactive |  | inactive |  |  | inactive | inactive | inactive | inactive | 93.2% (active) | 
CCn1c2ccccc2c2cc([N+](=O)[O-])ccc21 | inactive |  |  |  |  |  |  |  |  |  | 
O=c1[nH]c(=O)n([C@H]2C[C@H](O)[C@@H](CO)O2)cc1F | inactive |  |  |  |  |  |  |  |  |  | 
O=C(O)O |  |  |  |  |  |  |  |  |  |  | 5.47% (inactive)
